The values that follow come from ChEMBL document CHEMBL2218924, “A broad activity screen in support of a chemogenomic map for kinase signalling research and drug discovery” (Biochem J, 2013).

For experiment [1], the target named is Tyrosine-protein kinase SYK (Homo sapiens) (UniProt P43405). Conditions: at 10 µM.
For experiment [2], the target named is T1, Mitogen-activated protein kinase kinase kinase 7 (Homo sapiens) (UniProt O43318).
T1 sequence (whole entry): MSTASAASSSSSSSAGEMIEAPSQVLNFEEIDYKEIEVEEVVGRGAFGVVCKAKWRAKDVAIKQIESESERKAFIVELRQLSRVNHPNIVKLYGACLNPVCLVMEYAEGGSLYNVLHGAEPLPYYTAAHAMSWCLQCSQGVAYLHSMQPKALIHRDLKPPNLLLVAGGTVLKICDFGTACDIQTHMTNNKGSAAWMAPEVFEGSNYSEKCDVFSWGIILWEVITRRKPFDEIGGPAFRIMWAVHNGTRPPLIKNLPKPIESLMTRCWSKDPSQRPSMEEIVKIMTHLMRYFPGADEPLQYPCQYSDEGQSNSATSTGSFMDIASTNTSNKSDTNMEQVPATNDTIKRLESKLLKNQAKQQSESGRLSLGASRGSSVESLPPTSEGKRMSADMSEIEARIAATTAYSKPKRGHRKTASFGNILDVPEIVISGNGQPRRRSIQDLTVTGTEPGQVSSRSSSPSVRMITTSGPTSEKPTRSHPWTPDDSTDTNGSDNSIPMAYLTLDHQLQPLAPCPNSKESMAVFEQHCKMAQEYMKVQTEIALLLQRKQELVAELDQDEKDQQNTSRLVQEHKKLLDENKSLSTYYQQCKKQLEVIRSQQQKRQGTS
As to conditions: at 1 µM.

Experiment [3] deals with T1, Mitogen-activated protein kinase kinase kinase 7 (Homo sapiens). As to conditions: at 10 µM.
The target of experiment [4] is T2, Serine/threonine-protein kinase TAO1 (Homo sapiens) (UniProt Q7L7X3).
T2 sequence (whole entry): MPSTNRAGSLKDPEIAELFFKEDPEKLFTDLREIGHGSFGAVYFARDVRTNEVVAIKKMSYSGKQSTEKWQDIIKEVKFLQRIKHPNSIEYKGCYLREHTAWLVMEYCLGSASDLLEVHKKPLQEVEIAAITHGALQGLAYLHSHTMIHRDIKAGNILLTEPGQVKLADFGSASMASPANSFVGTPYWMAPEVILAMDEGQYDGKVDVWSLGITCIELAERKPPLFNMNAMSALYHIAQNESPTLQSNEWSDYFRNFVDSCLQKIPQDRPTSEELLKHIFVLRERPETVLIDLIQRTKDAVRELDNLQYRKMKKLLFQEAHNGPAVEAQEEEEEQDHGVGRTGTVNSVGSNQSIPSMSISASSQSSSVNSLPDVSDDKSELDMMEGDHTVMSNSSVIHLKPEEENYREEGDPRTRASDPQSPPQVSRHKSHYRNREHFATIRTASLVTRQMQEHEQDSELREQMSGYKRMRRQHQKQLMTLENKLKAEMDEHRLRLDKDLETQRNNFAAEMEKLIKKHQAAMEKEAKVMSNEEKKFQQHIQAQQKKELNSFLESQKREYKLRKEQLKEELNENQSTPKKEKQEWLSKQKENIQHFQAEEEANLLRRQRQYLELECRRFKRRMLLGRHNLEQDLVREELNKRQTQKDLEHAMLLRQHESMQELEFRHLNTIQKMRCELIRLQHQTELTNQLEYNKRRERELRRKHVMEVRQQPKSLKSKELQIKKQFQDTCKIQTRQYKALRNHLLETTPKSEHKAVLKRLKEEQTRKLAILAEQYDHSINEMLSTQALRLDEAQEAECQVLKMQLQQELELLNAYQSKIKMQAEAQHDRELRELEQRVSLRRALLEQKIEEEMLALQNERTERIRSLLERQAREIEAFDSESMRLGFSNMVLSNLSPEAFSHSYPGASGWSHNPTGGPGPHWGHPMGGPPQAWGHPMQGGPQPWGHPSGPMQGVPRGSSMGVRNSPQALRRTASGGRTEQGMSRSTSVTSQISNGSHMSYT
As to conditions: at 1 µM.

Experiment [5] addresses T2, Serine/threonine-protein kinase TAO1 (Homo sapiens). Conditions: at 10 µM.
Experiment [6] concerns the target T3, Serine/threonine-protein kinase TAO2 (Homo sapiens) (UniProt Q9UL54).
T3 sequence (whole entry): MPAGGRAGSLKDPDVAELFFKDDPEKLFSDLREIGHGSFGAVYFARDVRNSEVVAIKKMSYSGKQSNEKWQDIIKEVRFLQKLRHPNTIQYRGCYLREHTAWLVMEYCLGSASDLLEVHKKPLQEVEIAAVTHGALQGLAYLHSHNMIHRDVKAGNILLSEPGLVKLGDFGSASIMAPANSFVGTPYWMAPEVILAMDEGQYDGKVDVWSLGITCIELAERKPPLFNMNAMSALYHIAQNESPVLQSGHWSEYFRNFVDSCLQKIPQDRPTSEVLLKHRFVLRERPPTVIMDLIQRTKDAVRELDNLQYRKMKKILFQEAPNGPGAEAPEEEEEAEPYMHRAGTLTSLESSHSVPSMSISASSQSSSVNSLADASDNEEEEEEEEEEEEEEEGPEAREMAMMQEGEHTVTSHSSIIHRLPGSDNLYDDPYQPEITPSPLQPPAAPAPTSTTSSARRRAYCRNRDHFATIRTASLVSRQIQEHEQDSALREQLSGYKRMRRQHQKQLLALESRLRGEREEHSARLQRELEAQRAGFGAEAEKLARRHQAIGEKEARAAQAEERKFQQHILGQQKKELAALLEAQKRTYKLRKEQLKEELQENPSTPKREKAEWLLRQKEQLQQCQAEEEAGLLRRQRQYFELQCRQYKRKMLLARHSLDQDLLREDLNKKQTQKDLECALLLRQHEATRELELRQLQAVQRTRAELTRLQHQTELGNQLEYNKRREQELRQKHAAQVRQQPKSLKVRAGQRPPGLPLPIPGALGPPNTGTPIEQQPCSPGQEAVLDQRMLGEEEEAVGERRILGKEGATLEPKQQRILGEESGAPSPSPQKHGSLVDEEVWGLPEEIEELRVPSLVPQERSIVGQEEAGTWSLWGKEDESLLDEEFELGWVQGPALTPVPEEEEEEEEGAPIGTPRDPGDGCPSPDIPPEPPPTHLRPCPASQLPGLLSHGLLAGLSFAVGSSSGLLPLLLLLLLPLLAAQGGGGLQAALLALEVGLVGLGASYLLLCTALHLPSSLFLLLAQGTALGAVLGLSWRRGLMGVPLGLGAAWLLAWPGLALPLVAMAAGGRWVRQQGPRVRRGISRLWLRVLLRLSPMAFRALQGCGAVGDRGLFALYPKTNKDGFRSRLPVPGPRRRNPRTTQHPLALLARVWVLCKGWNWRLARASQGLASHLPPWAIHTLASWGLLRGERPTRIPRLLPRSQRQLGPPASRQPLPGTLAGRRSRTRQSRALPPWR
Conditions: at 1 µM.

In experiment [7] the target is T3, Serine/threonine-protein kinase TAO2 (Homo sapiens). Conditions: at 10 µM.
Experiment [8] has as its target T4, Serine/threonine-protein kinase TAO3 (Homo sapiens) (UniProt Q9H2K8).
T4 sequence (whole entry): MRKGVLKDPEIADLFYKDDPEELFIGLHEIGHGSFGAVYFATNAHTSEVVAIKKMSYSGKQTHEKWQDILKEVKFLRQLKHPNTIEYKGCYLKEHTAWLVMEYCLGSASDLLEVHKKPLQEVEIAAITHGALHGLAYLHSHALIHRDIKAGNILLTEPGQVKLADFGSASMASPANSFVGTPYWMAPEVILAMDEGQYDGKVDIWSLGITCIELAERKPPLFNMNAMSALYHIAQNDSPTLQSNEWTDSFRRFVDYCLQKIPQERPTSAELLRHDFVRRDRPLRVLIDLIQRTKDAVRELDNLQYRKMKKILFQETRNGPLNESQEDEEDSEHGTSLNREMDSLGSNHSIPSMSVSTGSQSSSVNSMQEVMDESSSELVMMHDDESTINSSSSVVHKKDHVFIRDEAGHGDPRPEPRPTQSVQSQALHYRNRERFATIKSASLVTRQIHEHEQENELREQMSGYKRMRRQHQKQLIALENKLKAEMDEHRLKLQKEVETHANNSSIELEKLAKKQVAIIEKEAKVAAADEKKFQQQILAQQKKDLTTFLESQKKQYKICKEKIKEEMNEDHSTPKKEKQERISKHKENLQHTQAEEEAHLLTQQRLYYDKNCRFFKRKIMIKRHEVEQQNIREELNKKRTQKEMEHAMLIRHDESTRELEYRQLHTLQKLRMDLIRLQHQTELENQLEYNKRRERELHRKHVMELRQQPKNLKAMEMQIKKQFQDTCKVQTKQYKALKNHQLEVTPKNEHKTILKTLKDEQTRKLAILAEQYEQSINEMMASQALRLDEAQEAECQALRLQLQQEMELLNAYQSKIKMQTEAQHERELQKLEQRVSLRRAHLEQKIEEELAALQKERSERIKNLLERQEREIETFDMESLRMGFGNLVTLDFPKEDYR
Conditions: at 1 µM.

Experiment [9] addresses T4, Serine/threonine-protein kinase TAO3 (Homo sapiens). As to conditions: at 10 µM.
Experiment [10] addresses T5, Serine/threonine-protein kinase TBK1 (Homo sapiens) (UniProt Q9UHD2).
T5 sequence (whole entry): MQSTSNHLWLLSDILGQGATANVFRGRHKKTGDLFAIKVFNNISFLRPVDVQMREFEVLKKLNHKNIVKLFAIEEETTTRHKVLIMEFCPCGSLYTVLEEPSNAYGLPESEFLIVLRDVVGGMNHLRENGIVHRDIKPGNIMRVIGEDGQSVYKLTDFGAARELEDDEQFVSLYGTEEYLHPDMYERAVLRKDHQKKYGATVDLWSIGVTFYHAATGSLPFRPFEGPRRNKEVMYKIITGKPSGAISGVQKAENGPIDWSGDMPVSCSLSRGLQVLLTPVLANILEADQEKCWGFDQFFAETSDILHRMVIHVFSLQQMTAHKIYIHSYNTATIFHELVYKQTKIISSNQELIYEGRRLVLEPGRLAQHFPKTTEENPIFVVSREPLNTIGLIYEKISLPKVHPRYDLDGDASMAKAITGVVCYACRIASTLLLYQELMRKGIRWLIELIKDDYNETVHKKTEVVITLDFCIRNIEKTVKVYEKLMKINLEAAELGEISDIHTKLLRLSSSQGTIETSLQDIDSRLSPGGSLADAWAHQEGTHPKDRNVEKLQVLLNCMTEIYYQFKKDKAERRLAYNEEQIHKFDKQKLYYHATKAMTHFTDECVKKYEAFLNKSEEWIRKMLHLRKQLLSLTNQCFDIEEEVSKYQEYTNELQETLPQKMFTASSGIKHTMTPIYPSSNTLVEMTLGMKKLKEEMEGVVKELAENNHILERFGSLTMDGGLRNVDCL
Conditions: at 1 µM.

In the case of `CC(=O)O/N=C1\C(=C2\C(=O)Nc3cc(Br)ccc32)Nc2ccccc21`, the residual activity in experiment [1] was found to be 40%; in experiment [2], 91%; in [3], 85%; in experiment [4] it was 89%; in [5] it was 79%; in experiment [6] it was 81%. Also, the residual activity came to 83% in experiment [7], 96% in [8], 86% in experiment [9] and 57% in experiment [10].
